The panel holds about 83,000 compounds, 20% with a hit somewhere; the sample as a whole holds those more often.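 Single-dose data. Exposure time 48 hours. Values below 10 considered active.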 Values without a mark were called inactive. Active and inactive are the calls of the source.

This note sets out measurements from PubChem BioAssay (NCI).

Among the test systems are DU-145 prostate; K-562 leukemia; MALME-3M melanoma; MDA-MB-231 breast; RXF 393 renal; SF-268 CNS; SF-295 CNS; SF-539 CNS; UACC-257 melanoma; M14 melanoma; HCT-15 colon; HT29 colon; SNB-75 CNS; SNB-19 CNS; PC-3 prostate; SK-MEL-5 melanoma; UACC-62 melanoma; LOX IMVI melanoma; SK-MEL-28 melanoma; U251 CNS.
What all share (assay): NCI-60 one-dose screen, 48 h (100 = growth as untreated, 0 = no growth, -100 = all killed)
Holding throughout (conditions): 10 µM unless noted

Regarding `COc1ccc(NC(=O)Cn2c(=O)sc3c(-c4ccc(Cl)cc4)cc(-c4ccc(Cl)cc4)nc32)cc1`, the growth is 96.7% in the test on DU-145 prostate; 85.1% with K-562 leukemia; 112% in the test on MALME-3M melanoma; 110% in the test on MDA-MB-231 breast; 110% in the test with RXF 393 renal; 93.1% with SF-268 CNS. Besides, the growth is 95.8% in the test on SF-295 CNS; 98% in the test on SF-539 CNS; 115% in the test on UACC-257 melanoma; 94.1% in the test with M14 melanoma; 93.3% in the test with HCT-15 colon; 82.7% in the test on HT29 colon. The growth is 89.5% in the test with SNB-75 CNS; 105% in the test on SNB-19 CNS; 95.4% in the test with PC-3 prostate; 98.6% in the test with SK-MEL-5 melanoma; 85.6% in the test on UACC-62 melanoma; 91.1% in the test with LOX IMVI melanoma. For the same molecule, the growth in the test on SK-MEL-28 melanoma is 103%.
Regarding `CCN(CC)CCCCCCCCNc1c2ccc(Cl)cc2nc2ccc(OC)cc12`, the growth in the test on DU-145 prostate was -66.6% (active); in the test with K-562 leukemia, -39.3% (active); in the test on MALME-3M melanoma it was -65.6% (active); in the test with MDA-MB-231 breast it was -72.2% (active); in the test on RXF 393 renal, -92.8% (active); with SF-268 CNS, -73.2% (active). For the same molecule, the growth with SF-295 CNS was -76% (active); with SF-539 CNS, -82% (active); in the test on M14 melanoma, -82.4% (active); in the test on HCT-15 colon, -39% (active); in the test with SNB-75 CNS, -85.6% (active); with SNB-19 CNS it was -30.9% (active). The growth with PC-3 prostate is -56.4% (active); in the test on SK-MEL-5 melanoma it was -97.7% (active); in the test with UACC-62 melanoma it was -82.1% (active); in the test with LOX IMVI melanoma, -78.2% (active); with SK-MEL-28 melanoma, -85.8% (active).
In the case of `N#Cc1ccc(-c2ccc(-c3cccs3)o2)cc1F`, the growth in the test with DU-145 prostate was 88.1%; in the test with K-562 leukemia, 83.7%; in the test with MALME-3M melanoma, 86.6%; in the test on MDA-MB-231 breast it was 82.2%; in the test on RXF 393 renal, 77.2%; with SF-268 CNS, 70.7%. Further, the growth in the test with SF-295 CNS is 75.5%; in the test on SF-539 CNS, 78.1%; in the test with M14 melanoma, 87.7%; in the test on HCT-15 colon, 79.7%; in the test with HT29 colon it was 84.5%; in the test on SNB-75 CNS, 44.9%. In addition, the growth was 110% in the test with SNB-19 CNS; 67.2% in the test with U251 CNS; 84.4% in the test on SK-MEL-5 melanoma; 81.6% in the test with UACC-62 melanoma; 80.2% in the test with LOX IMVI melanoma; 91.9% with SK-MEL-28 melanoma.
As to `Cc1cc(Nc2c3ccccc3nc3ccccc23)ccc1NS(C)(=O)=O`, the growth in the test on DU-145 prostate was 29.3%; in the test with K-562 leukemia, 17.7%; with MALME-3M melanoma, 44.1%; with MDA-MB-231 breast, 50%; in the test with RXF 393 renal it was 35%; in the test with SF-268 CNS, 37.5%. For the same molecule, the growth is 34.4% in the test on SF-295 CNS; 15% in the test on SF-539 CNS; 45.1% in the test with M14 melanoma; 19.8% with HCT-15 colon; 18.2% in the test with HT29 colon; 51.3% in the test on SNB-75 CNS. The growth is 58% in the test with SNB-19 CNS; 27.1% with U251 CNS; 33.2% in the test on PC-3 prostate; 43.4% in the test with SK-MEL-5 melanoma; 57% in the test with UACC-62 melanoma; 28.3% in the test with LOX IMVI melanoma. Moreover, the growth with SK-MEL-28 melanoma is 57.2%.
Regarding `ClCCn1cnc2c(SCc3ccccc3Cl)ncnc21`, the growth in the test on DU-145 prostate is 25.4%; in the test on K-562 leukemia, 13%; with MALME-3M melanoma, 43%; with MDA-MB-231 breast it was 66.5%; in the test with SF-268 CNS, 31.3%; in the test with SF-295 CNS, 8.93% (active). Further, the growth with SF-539 CNS is 30.9%; with UACC-257 melanoma, 58.7%; in the test on HCT-15 colon, 21.3%; with HT29 colon, 26.3%; with SNB-75 CNS, 79.2%; in the test with U251 CNS, 30.4%. For the same molecule, the growth in the test with PC-3 prostate is 38.7%; with SK-MEL-5 melanoma it was 38.4%; with UACC-62 melanoma, 33.7%; in the test on LOX IMVI melanoma, 7.06% (active); in the test with SK-MEL-28 melanoma it was 47.3%.
With `COc1ccc(-c2cc(-c3cc4ccccc4oc3=O)n(-c3ccccc3)n2)cc1`, the growth was 84% with DU-145 prostate; 81.8% in the test with K-562 leukemia; 69.5% in the test with MALME-3M melanoma; 60.1% in the test with MDA-MB-231 breast; 71.1% in the test with SF-268 CNS; 94.7% in the test with SF-295 CNS. Moreover, the growth with SF-539 CNS was 33.8%; with M14 melanoma it was 89%; with HCT-15 colon, 103%; in the test on HT29 colon it was 83.8%; in the test with SNB-75 CNS, 77%; in the test on SNB-19 CNS, 82%. Also, the growth was 31.4% in the test with U251 CNS; 76.1% in the test on PC-3 prostate; 94.5% in the test with SK-MEL-5 melanoma; 80.3% in the test with UACC-62 melanoma; 59.8% in the test with LOX IMVI melanoma; 106% with SK-MEL-28 melanoma.
With `Cn1c(=O)c2c(nc(N/N=C/c3ccccc3Cl)n2C)n(C)c1=O`, the growth with DU-145 prostate was 140%; in the test with K-562 leukemia, 100%; in the test with MALME-3M melanoma, 109%; in the test with MDA-MB-231 breast, 100%; in the test on RXF 393 renal it was 112%; with SF-268 CNS, 124%. In addition, the growth in the test on SF-295 CNS is 101%; in the test with SF-539 CNS it was 87.2%; with UACC-257 melanoma it was 94.8%; in the test on M14 melanoma it was 103%; in the test with HCT-15 colon it was 105%; in the test with HT29 colon, 93.6%. Besides, the growth with SNB-75 CNS was 93.6%; in the test on SNB-19 CNS it was 108%; in the test with PC-3 prostate, 99.3%; with SK-MEL-5 melanoma, 109%; with UACC-62 melanoma, 104%; with LOX IMVI melanoma, 98.2%. Further, in the test on SK-MEL-28 melanoma, the growth was 122%.
Regarding `O=C1c2cccc3cccc(c23)C(=O)N1CCCCCCCCCCN1C(=O)c2cccc3cccc(c23)C1=O`, the growth is 123% in the test with DU-145 prostate; 103% in the test with K-562 leukemia; 113% with MALME-3M melanoma; 108% in the test on MDA-MB-231 breast; 96.6% in the test with RXF 393 renal; 100% in the test with SF-268 CNS. Moreover, the growth is 95.3% with SF-295 CNS; 102% with SF-539 CNS; 119% in the test on M14 melanoma; 102% with HCT-15 colon; 106% in the test with HT29 colon; 80.8% with SNB-75 CNS. In addition, the growth in the test with SNB-19 CNS is 104%; in the test with U251 CNS it was 100%; in the test with PC-3 prostate, 103%; in the test on SK-MEL-5 melanoma it was 102%; in the test with UACC-62 melanoma, 99.8%; with LOX IMVI melanoma it was 102%. Moreover, the growth in the test on SK-MEL-28 melanoma was 109%.
